ROC1-CUL1 inh – blocks human RBX1-Cullin-1 di-ubiquitin formation. P62877+Q13616. in vitro K48 di-Ub FRET, acceptor:donor ratio, 45 min. inhibition, % at 10 µM. actives 0.6% (n = 140,000); in the data active = inhibition above about 25%
Target sequence (P62877 whole entry, looked up): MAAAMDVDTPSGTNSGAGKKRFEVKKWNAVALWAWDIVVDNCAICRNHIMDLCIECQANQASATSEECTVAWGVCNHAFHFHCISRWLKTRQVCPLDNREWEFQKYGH
Target sequence (Q13616 whole entry, looked up): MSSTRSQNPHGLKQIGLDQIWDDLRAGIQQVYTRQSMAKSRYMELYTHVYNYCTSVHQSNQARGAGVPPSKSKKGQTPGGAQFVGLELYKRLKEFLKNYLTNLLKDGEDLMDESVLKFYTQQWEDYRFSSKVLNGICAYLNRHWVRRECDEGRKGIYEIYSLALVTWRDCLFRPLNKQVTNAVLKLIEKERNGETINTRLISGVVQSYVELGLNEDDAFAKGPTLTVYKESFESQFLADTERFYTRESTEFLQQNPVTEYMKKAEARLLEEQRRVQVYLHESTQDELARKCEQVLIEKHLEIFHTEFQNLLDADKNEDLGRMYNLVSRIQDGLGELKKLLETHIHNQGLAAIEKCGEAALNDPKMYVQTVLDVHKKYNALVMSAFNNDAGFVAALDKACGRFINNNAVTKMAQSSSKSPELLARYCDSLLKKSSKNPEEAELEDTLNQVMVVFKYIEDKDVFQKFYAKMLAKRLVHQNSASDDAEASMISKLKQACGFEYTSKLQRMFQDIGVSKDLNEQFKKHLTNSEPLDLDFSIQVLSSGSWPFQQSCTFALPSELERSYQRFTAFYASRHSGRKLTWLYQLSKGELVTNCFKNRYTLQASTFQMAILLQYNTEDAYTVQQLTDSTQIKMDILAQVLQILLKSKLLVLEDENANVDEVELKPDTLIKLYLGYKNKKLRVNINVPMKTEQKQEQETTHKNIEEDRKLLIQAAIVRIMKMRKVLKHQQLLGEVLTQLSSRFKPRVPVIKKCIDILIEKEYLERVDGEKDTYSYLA
Numbers without * were called inactive. The entries come from a sample that favours hits as a whole.

SMILES	ROC1-CUL1 inh
CCOC(=O)Nc1ccc(S(=O)(=O)N2CCCC(C)C2)cc1 (stereo not given)	13
CC1=NN(c2nc(-c3ccc(Br)cc3)cs2)C(=O)C1N=Nc1ccccc1O (stereo not given)	-2
COc1ccc(-c2nnc(NC(=O)C34CC5CC(CC(C5)C3)C4)s2)cc1OC	-1
Cc1ccc(-c2ccc(/C=C3/SC(N4CCOCC4)=NC3=O)o2)c(Br)c1	2
O=C1/C(=C\c2ccccc2)CCC/C1=C\c1ccccc1	-1
COc1ccc(N=CC2C(=O)Oc3ccccc3C2=O)cc1 (stereo not given)	0
CCCCCCOC(=O)C(CCCCN1C(=O)c2ccccc2C1=O)N1C(=O)c2ccccc2C1=O (stereo not given)	5
CC(C)c1cc2c(c(=O)n1-c1ccccc1)C(=O)C(I)C(=O)O2 (stereo not given)	3
COC(=O)c1c(NC(=O)CN(C)C)sc2c1CCC(C)C2 (stereo not given)	2
CC1CC(C(F)F)n2nc(C(=O)Nc3cc(OCC(F)(F)F)cc([N+](=O)[O-])c3)nc2N1 (stereo not given)	7
O=C1C=CC([N+](=O)[O-])=CC(C(=O)/C=C/c2ccccc2)C1=O (stereo not given)	83*
CCOC(=O)c1cc(-c2ccc(/C=C3/C(=O)NN(c4ccccc4)C3=O)o2)ccc1Cl	-2
Oc1ccc(NCc2ccccc2OCc2ccccc2Cl)cc1	-31
O=C(c1nc2nc3c(c(=O)n2[nH]1)CCC3)N1CCCCC1	-6
COc1ccc(C2C3=C(N=c4s/c(=C/c5ccc(C(=O)O)cc5)c(=O)n42)c2ccccc2CC3)cc1 (stereo not given)	76*
CCOC(=O)C1=C(c2ccccc2)N=c2s/c(=C\c3ccc(N(CC)CC)cc3O)c(=O)n2C1c1ccc(SC)cc1 (stereo not given)	47*
CSC1=N/C(=C\c2ccc(F)cc2)C(=O)S1	7
O=C(O)c1cc2c3c(c1)C1C=CCC1C(c1ccccc1Cl)N3CC1CC=CC21 (stereo not given)	101*
COc1ccc(CC(=O)NCc2nc(-c3ccc(NC(=O)Cc4ccccc4)cc3)oc2C)cc1	5
Cc1ccccc1C(=O)N1CCN(c2ccc(NC(=O)CSc3ccc(Cl)cc3)cc2)CC1	30*
Cc1cc(=O)[nH]c(-c2cccc(CN(C)Cc3cccc(-n4cccn4)c3)c2)n1	5
O=C(Cn1cccn1)NCc1cccnc1-n1cnc2ccccc21	-2
CC(/C=C1\SC(=S)N(CC(=O)O)C1=O)=C\c1ccccc1	-3
CC(C)C(C)OC1CC(=O)CC2C(=O)c3c(O)ccc(O)c3C(=O)C12 (stereo not given)	60*
CC1=CC(=O)C(C(c2ccccc2Cl)N2CCN(c3ccccc3)CC2)C(=O)N1Cc1ccco1 (stereo not given)	0
SMILES	ROC1-CUL1 inh
CC(C1CCN(C(=O)CCN2Cc3ccccc3OC(c3ccccc3F)C2)CC1)N1CCOCC1 (stereo not given)	6
O=C(NCC1CCCN(C(=O)CCc2cn[nH]c2)C1)c1ccc(-c2ccccc2)cc1 (stereo not given)	3
Cc1cccc(C(=O)OC2CCCCC2)c1	-5
CN(c1ccccc1)S(=O)(=O)c1ccccc1[N+](=O)[O-]	12
CCc1ccc(N2NC(=O)/C(=C/c3cccc(OC(C)=O)c3)C2=O)cc1	11
COc1ccc(C2Oc3c(ccccc3=O)C(=O)C2=O)cc1OC (stereo not given)	3
O=[N+]([O-])c1cccnc1N/N=C/c1ccc(Cl)c(Cl)c1	6
O=C1NC(=Nc2ccccc2)S/C1=C/c1ccc(-c2ccc(Cl)cc2Cl)o1	-3
Cc1ccc(NC(=O)CN2C(=O)S/C(=C\c3ccc(-c4cc(C(=O)O)ccc4Cl)o3)C2=O)cc1C	8
Cc1cccc(/C=N/Nc2cc(N3CCCCC3)nc(N3CCCCC3)n2)c1	1
COc1ccc(C2CC(=O)C3=C(C2)Nc2ncnn2C3c2cccnc2)cc1OC (stereo not given)	2
O=C1NC(=S)S/C1=C/c1c(Cl)cc(Cl)c(O)c1Cl	28*
O=C1C(=NCc2ccco2)C(Cl)C(=O)N1c1ccc(Cl)cc1 (stereo not given)	-1
Cc1cnc(SCc2ccccn2)nc1C1CCCN(C(=O)c2ccc(-c3ccco3)cc2)C1 (stereo not given)	2
Cc1cc(/C=C2\C(=O)NC(=S)N(c3cccc(Cl)c3)C2=O)c(C)n1-c1sc2c(c1C(=O)Nc1ccccc1)CCCC2	8
Brc1cc(-c2ccncn2)cs1	-3
CCN=C1CC=CC=C(C(=O)/C=C/c2ccc(CC)cc2)C1=O	-8
CCOc1cc(C(c2c(C)[nH][nH]c2=O)c2c(C)[nH][nH]c2=O)ccc1OCc1cccc2ccccc12	45*
CC(=O)Nc1ccc(N2C(=O)NC(NC(=O)c3ccccc3)(C(F)(F)F)C2=O)cc1 (stereo not given)	9
CC1N(C)c2cccc3cccc(c23)N1C	-22
O=c1/c(=C\c2cc(Cl)cc(Cl)c2O)sc2n1C(c1ccc(Cl)cc1Cl)C1=C(N=2)c2ccccc2CC1 (stereo not given)	35*
CCC1CN(C(=O)c2ccc(NCCc3ccco3)nc2)CCN1C(C)C (stereo not given)	-2
CCn1ncc(/C=C/C(=O)c2ccccc2)c1C	1
COc1ccc2c(c1)Cc1sc(NC(=O)c3cccc(F)c3)nc1-2	13
CC1=C(C(=O)Nc2ccccc2)C(c2ccccc2)n2c(s/c(=C/c3ccc(C)o3)c2=O)=N1 (stereo not given)	5
SMILES	ROC1-CUL1 inh
CCCCC1(C)OC(=O)C(=Cc2ccc(-c3cc(C(=O)O)ccc3Cl)o2)C(=O)O1 (stereo not given)	85*
Cc1ccccc1C(=O)N1CCN(c2ccc(NC(=O)c3ccccc3Br)cc2)CC1	4
CCN1/C(=C\C=C/C2C=Cc3ccccc3N2CC)C=Cc2ccccc21 (stereo not given)	57*
CN1C2CCC1/C(=C/c1cc(Br)cs1)C(=O)/C2=C\c1cc(Br)cs1	-9
CCC(O)CNC(=O)CN1Cc2cc(C)ccc2OC(c2ccsc2)C1 (stereo not given)	-1
CCOc1cc(C(c2c(C)[nH]n(-c3ccccc3)c2=O)c2c(C)[nH]n(-c3ccccc3)c2=O)ccc1O	39*
CN=C1CC=CC=C(/C(C)=N/Nc2ccccc2)C1=O	-5
N#Cc1c(-c2ccccc2)cc(-c2ccccc2)nc1SCCN1CCOCC1	100*
COc1ccc(C2c3c(n[nH]c3C)OC(=N)C2C#N)cc1COc1ccccc1 (stereo not given)	-4
CCOC(=O)c1c(NC(=O)CCCC(=O)O)sc(C)c1-c1ccc(F)cc1	3
CNc1ncc(-c2nc(-c3c(C)ncc4c3CCN(CC3CC3)C4)no2)cn1	2
O=C(CCCn1nnnc1CN1CCOCC1)NCc1ccc(F)c(F)c1	1
Cc1ccc(/C=C/C(=O)Nc2ccc(C)c(Cl)c2)o1	66*
CC(=O)N1CCc2ccc(S(=O)(=O)N3CCN(c4ccc(F)cc4)CC3)cc21	-7
CC(/C=C1\SC(=S)N(NC(=O)c2cccc(O)c2)C1=O)=C\c1ccccc1	-5
CCc1nnc(NC(=O)COc2ccccc2C)s1	4
CCOC(=O)c1c(NC(=O)CCC(=O)O)sc(C)c1-c1ccc(CC(C)C)cc1	91*
